# Screening results as filed in PubChem.
# sEH inhibitor: soluble epoxide hydrolase (human) inhibition | 91,000 compounds, 0.34% hits | inhibition, % at 2 µM | recombinant human sEH enzymatic activity assay | P34913; in the data active = inhibition above about 80%
# CYP2C19 activ: increases human CYP2C19 enzyme activity. P33261. recombinant CYP2C19, luciferin-H EGE luminescence; stronger effect = higher value; 0 = fully inhibited enzyme, 1 = untreated enzyme. activation factor at 5 µM. 96,000 tested, under 10 active;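 active = activation factor of at least 2 at 5 µM in the primary screen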
# Target sequence (P33261 whole entry, looked up): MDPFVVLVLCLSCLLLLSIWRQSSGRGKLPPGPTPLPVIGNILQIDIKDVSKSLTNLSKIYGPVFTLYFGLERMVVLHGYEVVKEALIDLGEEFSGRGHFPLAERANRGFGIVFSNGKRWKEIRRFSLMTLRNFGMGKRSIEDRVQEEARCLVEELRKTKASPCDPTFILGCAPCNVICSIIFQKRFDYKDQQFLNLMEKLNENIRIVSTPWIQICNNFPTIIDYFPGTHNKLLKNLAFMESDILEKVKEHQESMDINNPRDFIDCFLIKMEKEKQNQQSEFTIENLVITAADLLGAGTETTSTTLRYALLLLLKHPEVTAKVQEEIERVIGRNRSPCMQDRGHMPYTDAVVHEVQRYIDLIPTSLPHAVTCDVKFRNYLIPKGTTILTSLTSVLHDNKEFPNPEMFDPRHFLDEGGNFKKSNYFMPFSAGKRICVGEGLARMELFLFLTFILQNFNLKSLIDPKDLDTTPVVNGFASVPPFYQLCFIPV
# CYP2C19 inh: inhibitors of human CYP2C19; P33261; CYP2C19 Supersomes, luciferin-H EGE luminescence, 30 min; inhibition, % at 5 µM; 96,000 compounds, 21% hits;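 active = CYP2C19 inhibition above a set limit at 5 µM in the primary screen, cut at about 50% in these data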
# CYP2C9 activ: increases human cytochrome P450 2C9 activity | activation factor at 5 µM | 96,000 compounds, 1.4% hits | recombinant CYP2C9, luciferin-H conversion, luminescence; stronger effect = higher value; factor 1 = untreated enzyme, 0 = blocked;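 active = activation factor of 2 or more for CYP2C9 at a 5 µM dose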
# CYP2C9 inhib: blocks human cytochrome P450 2C9; 96,000 compounds, 20% hits; CYP2C9 Supersomes, luciferin-H conversion, luminescence; inhibition, % at 5 µM; AID 777;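 active = blocking of liver enzyme CYP2C9 beyond about 50% at 5 µM, limit read from the data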
# sEH act: increases human soluble epoxide hydrolase activity; P34913; purified human sEH enzymatic activity, activator screen; activation, % at 2 µM; 91,000 compounds, 0.04% hits; in the data active = activation above about 37%
# Hits are given with their value; 0 = inactive; - = not tested or not shown. Only some compounds are listed: those with a hit (about 27% of all), similar ones and a draw of the others.
SMILES,sEH inhibitor,CYP2C19 activ,CYP2C19 inh,CYP2C9 activ,CYP2C9 inhib,sEH act
O=C(CSc1nc2ccccc2n1CC(=O)N1CCCC1)Nc1nccs1,0,0,0,0,0,0
COc1ccc(/C=N/NC(=O)c2nn(-c3ccccc3)c(=O)c3c(N)scc23)cc1,0,0,0,0,0,0
COc1nc2ccc(C)cc2cc1-c1noc(-c2ccccc2)n1,0,0,0,0,0,0
CCOC(=O)C(NC(=O)c1ccccc1)(Nc1nnc(C)s1)C(F)(F)F (stereo not given),0,-,-,-,-,0
CCOc1ccccc1C(=O)N1CCCCC1C (stereo not given),0,0,69,0,58,0
CCc1ccc(OCC(=O)NCc2ccco2)c(Br)c1,0,0,87,0,72,0
Brc1cccc(-c2nc(-c3ccncc3)no2)c1,-,0,97,0,52,-
Cc1ccc(NC(=O)CSc2n[nH]c(-c3ccncc3)n2)cc1C,-,0,62.8,0,96.7,-
O=C(CC1Sc2ccccc2NC1=O)Nc1cccc(C(=O)O)c1 (stereo not given),-,0,0,0,0,-
Cc1cc(NC(=O)c2ccc(Cl)cc2)c(C(C)C)cc1O,0,0,51.0,0,0,0
Brc1ccc(-c2cnc3n2CCCC3)cc1,0,0,50,0,0,0
CN(C)c1ccc(NC(=O)CSc2nc3ccccc3c(=O)n2C2CCCCC2)cc1,0,0,0,0,69,0
CCOC(=O)N1CCC(c2cc(=O)n3[nH]c(C)c(-c4ccc(F)cc4)c3n2)CC1,0,0,0,0,68.5,0
CC1CCCCC1NS(=O)(=O)c1ccc(S(=O)(=O)NCc2ccncc2)cc1 (stereo not given),0,0,98.3,0,100.3,0
CCN(CC)S(=O)(=O)c1cccc(-c2nnc(SCC(N)=O)n2CCc2ccccc2)c1,0,-,-,-,-,0
Cc1cc(C)nc(NS(=O)(=O)c2ccc(NC(=S)NC(=O)C(C)C)cc2)n1,0,-,-,-,-,0
O=C(O)c1cc(NCc2c(F)cccc2Cl)ccc1N1CCOCC1,-,0,0,0,0,-
Cc1onc(-c2c(Cl)cccc2Cl)c1C(=O)Nc1ccc2c(c1)OCO2,-,0,0,0,81,-
COc1cc(C(=O)Nc2ccc3c(c2)OCCO3)ccc1OC(F)F,-,0,88.2,0,0,-
Cc1ccc2c(Cl)c(C(=O)Nc3cc(C)on3)sc2c1,0,0,0,0,0,0
CC(C)[C@H](NC(=O)NCc1ccco1)C(=O)O,0,0,0,0,0,0
O=C(O)c1cc(O)ccc1-c1ccc(O)cc1,0,0,0,0,0,0
Cc1nn(-c2ccccc2)c(C)c1C(=O)OCC(=O)c1c(N)n(CC(C)C)c(=O)n(C)c1=O,-,0,0,0,61,-
CCOC(=O)c1ccc(-c2c(C(=O)OCC)oc3cc(O)c(CC)cc3c2=O)o1,0,0,68,0,97,0
CSc1nnc(-c2ccc(S(=O)(=O)N3CCOCC3)cc2)n1CC1CCCO1 (stereo not given),0,0,0,0,0,0
SMILES,sEH inhibitor,CYP2C19 activ,CYP2C19 inh,CYP2C9 activ,CYP2C9 inhib,sEH act
O=C1NC(c2ccccc2)=C(c2nc3ccccc3s2)C(c2ccc(F)cc2)N1 (stereo not given),0,0,55,0,50,0
CCOC(=O)N1CCN(C(=O)C2CCN(S(=O)(=O)c3ccccc3)CC2)CC1,0,0,0,0,0,0
CC(C)OC(=O)c1nnn(-c2nonc2N)c1CN1CCCCCC1,0,0,0,0,0,0
Cc1ccc(SCc2ccc(C(=O)NCc3ccncc3)cc2)cc1,0,0,82.6,0,99.2,0
COC(=O)c1cc(=O)n2c(-c3ccc(OC)cc3)csc2n1,0,0,0,0,0,0
Cc1ccc(Sc2c(C)nn(C(=O)c3cccc(S(=O)(=O)N4CCOCC4)c3)c2C)cc1,0,0,53,0,78,0
CCN(CC)S(=O)(=O)c1ccc(Cl)c(C(=O)NC)c1,0,0,0,0,0,0
O=C(C1COc2ccccc2O1)N1CCN(c2ccc(F)cc2)CC1 (stereo not given),0,0,85.8,0,74.9,0
COC(=O)c1cc(Br)c(=O)n(-c2ccccc2OC)c1,0,0,0,0,0,0
CCOC(=O)C1C(=O)NC(c2ccccc2)=NC1c1ccc(C(C)C)cc1 (stereo not given),0,0,0,0,0,0
O=C(CCC(=O)NNC(=O)Nc1ccc(Cl)cc1)NCc1ccccc1,0,0,0,0,0,0
CCn1c(SCC(=O)NCc2cccs2)nnc1-c1ccncc1,0,0,0,0,0,0
Cc1ccc(NC(=O)CCc2c(C)nc3ncnn3c2C)cc1,0,0,0,0,0,0
C=CCCC(=O)Nc1nc(C)c(-c2csc(Nc3cccc(OC)c3)n2)s1,0,0,0,0,0,0
Nc1sccc1C(=O)c1ccccc1,0,0,0,0,0,0
Cc1nc2ccc(S(=O)(=O)NCC(=O)N3CCC(C)CC3)cc2s1,0,0,50,0,0,0
O=S(=O)(c1ccc(-c2csc(=Nc3ccccc3)n2CCCN2CCOCC2)cc1)N1CCOCC1,0,0,56,0,0,0
O=C(COC(=O)c1cccnc1)Nc1cccc(Cl)c1,0,0,85.7,0,69.1,0
N#Cc1c(NCCCO)nc(-c2ccccc2)c2c1CCCC2,0,0,93,0,97,0
O=C1CC(c2ccc(S(=O)(=O)NC3CC3)cc2)CN1 (stereo not given),0,0,0,0,0,0
CCc1nc(NCCc2ccccn2)c2nnn(Cc3ccccc3F)c2n1,-,0,69.0,0,67.1,-
O=C(O)Cc1ccc(C(=O)c2cccs2)s1,0,0,0,0,0,0
Cc1cccc(OCCC(=O)Nc2ccc(S(=O)(=O)N3CCCC3)cc2)c1,0,0,0,0,67,0
Cc1nn(CC(=O)Nc2sc3c(c2C#N)CCC(C(C)(C)C)C3)c(C)c1[N+](=O)[O-] (stereo not given),0,0,0,0,0,0
O=C1c2ccccc2C(Nc2ccc(S(=O)(=O)N3CCCCC3)cc2)N1Cc1ccco1 (stereo not given),0,0,0,0,90,0
CCOc1ccc(S(=O)(=O)N(CC(=O)N2CCc3ccccc32)Cc2ccco2)cc1,-,0,92,0,52,-
OCCSc1nncn1/N=C/c1c[nH]c2ccccc12,0,0,0,0,0,0
COc1ccc(/C=N/NC(=O)c2nc(Cl)c(Cl)c(N)c2Cl)cc1COc1ccc(F)cc1F,0,0,0,0,67,0
Cc1cc(=O)oc2cc(OCC(=O)N3CC(C)OC(C)C3)ccc12 (stereo not given),0,0,73,0,0,0
